PubChem BioAssay (NCI)
About 79,000 compounds went through this panel and 15% of them were active in at least one assay; those are over-represented in the sample as a whole. Values without a mark were called inactive. Calls of active or inactive are those of the source. No stated cut-off is given here; in the data, active means growth inhibition above about 70%; inactive means the rest.

How the values were obtained:
[1] = NCI Yeast Anticancer Drug Screen. Data for the mec2-1 strain (AID 157); details: S. cerevisiae mec2-1 strain, active compounds read high
Summary of the method: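 Strain: mec2-1 (DNA repair/cell cycle alteration). Compound exposure, then growth measured; inhibition expressed relative to vehicle.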

[2] = NCI Yeast Anticancer Drug Screen. Data for the rad14 strain (AID 159);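 further: 0% = growth of vehicle-treated control cultures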; details: S. cerevisiae rad14 strain growth inhibition, active compounds read high
Summary of the method: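 Screen for anticancer potential: a yeast strain altered in DNA damage repair is grown with compound, and reduced growth is quantified against vehicle controls.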

[3] = NCI Yeast Anticancer Drug Screen. Data for the sgs1 mgt1 strain (AID 161);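 further: 0% = growth of cultures given vehicle only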; details: S. cerevisiae sgs1 mgt1 strain, active compounds read high
Summary of the method: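 Mutant yeast exposed to compound; growth scored against vehicle-only wells.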

[4] = NCI Yeast Anticancer Drug Screen. Data for the CLN2oe strain (AID 163);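 further: 0% = growth of vehicle-only control cultures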; details: S. cerevisiae CLN2oe strain, active compounds read high
Summary of the method: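 Growth of a genetically modified yeast strain is measured after compound exposure and compared with cultures given vehicle alone.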

[5] = NCI Yeast Anticancer Drug Screen. Data for the cln2 rad14 strain (AID 165);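 further: 0% = growth equal to vehicle treated cultures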; details: S. cerevisiae cln2 rad14 strain, active compounds read high
Summary of the method: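 Compounds are applied to the cln2 rad14 yeast strain, and growth is then compared with that of vehicle-treated cultures to give inhibition.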

[6] = NCI Yeast Anticancer Drug Screen. Data for the bub3 strain (AID 167); details: S. cerevisiae bub3 mutant strain, active compounds read high
Summary of the method: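 Screening used yeast with an engineered genetic alteration affecting cell cycle control. Compound-exposed cultures were compared with vehicle cultures, and reduced growth was taken as inhibition.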

[7] = NCI Yeast Anticancer Drug Screen. Data for the wt2 strain (AID 169);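 further: 0% = growth of vehicle-treated yeast cultures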; details: S. cerevisiae wt2 strain growth inhibition, active compounds read high
Summary of the method: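 This strain belongs to a panel of yeast strains with defined genetic alterations in DNA damage repair or cell cycle control. Compounds are applied, and growth inhibition is measured against vehicle-treated cultures.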

[8] = NCI Yeast Anticancer Drug Screen. Data for the mlh1 strain (AID 171);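 further: 0% = growth of vehicle-treated control cultures of the same strain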; details: S. cerevisiae mlh1 strain growth inhibition, active compounds read high
Summary of the method: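 Growth of the mutant yeast strain after compound exposure, expressed as inhibition relative to vehicle-only controls.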

[9] = NCI Yeast Anticancer Drug Screen. Data for the sgs1 strain (AID 173);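 further: 0% = growth of vehicle-only control cultures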; details: S. cerevisiae sgs1 mutant, active compounds read high
Summary of the method: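 Growth of a yeast strain bearing a defined genetic alteration is measured after compound treatment. Inhibition is expressed relative to vehicle-only controls.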

[10] = NCI Yeast Anticancer Drug Screen. Data for the mlh1 rad18 strain (AID 175); details: S. cerevisiae mlh1 rad18 strain growth inhibition, active compounds read high
Summary of the method: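 Read-out is yeast growth inhibition, calculated against vehicle-only controls. The compound was applied to a strain engineered with DNA damage repair alterations.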

[11] = NCI Yeast Anticancer Drug Screen. Data for the rad18 strain (AID 177); details: S. cerevisiae rad18 mutant growth inhibition, active compounds read high
Summary of the method: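 Growth of the mutant yeast strain after compound exposure, normalised to vehicle-only cultures.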

[12] = at 5.0 µM (retest, dose inferred, filed as 0.5)
[13] = at 50.0 µM (retest, dose inferred, filed as 5.0)

Structure (SMILES): COc1ccc(NC(=S)N/N=C(\c2ccccc2)c2ccccn2)cc1
- growth inhibition [1, 12]: 13%
- growth inhibition ([1]; at 11.0 µM): -5%
- growth inhibition ([1]; at 33.0 µM): 61%
- growth inhibition [1, 13]: 75% (active)
- growth inhibition ([1]; at 50.0 µM): 74.7% (active)
- growth inhibition ([1]; at 100.0 µM): 95% (active)
- growth inhibition ([2]; at 1.2 µM): -4%
- growth inhibition ([2]; at 3.7 µM): -4%
- growth inhibition ([2]; at 11.0 µM): -6%
- growth inhibition ([2]; at 33.0 µM): 65%
- growth inhibition ([2]; at 100.0 µM): 95% (active)
- growth inhibition [3, 12]: -34%
- growth inhibition [3, 13]: 91% (active)
- growth inhibition ([3]; at 50.0 µM): 78.3% (active)
- growth inhibition ([4]; at 1.2 µM): -1%
- growth inhibition ([4]; at 3.7 µM): -4%
- growth inhibition ([4]; at 11.0 µM): -4%
- growth inhibition ([4]; at 33.0 µM): 55%
- growth inhibition ([4]; at 100.0 µM): 95% (active)
- growth inhibition [5, 12]: 33%
- growth inhibition [5, 13]: 88% (active)
- growth inhibition ([5]; at 50.0 µM): 79.2% (active)
- growth inhibition ([6]; at 1.2 µM): -6%
- growth inhibition ([6]; at 3.7 µM): 4%
- growth inhibition [6, 12]: 35%
- growth inhibition ([6]; at 11.0 µM): 4%
- growth inhibition ([6]; at 33.0 µM): -4%
- growth inhibition [6, 13]: 90% (active)
- growth inhibition ([6]; at 50.0 µM): 83.9% (active)
- growth inhibition ([6]; at 100.0 µM): 66%
- growth inhibition ([7]; at 1.2 µM): -4%
- growth inhibition ([7]; at 3.7 µM): -4%
- growth inhibition ([7]; at 11.0 µM): -3%
- growth inhibition ([7]; at 33.0 µM): 53%
- growth inhibition ([7]; at 100.0 µM): 96% (active)
- growth inhibition ([8]; at 1.2 µM): -4%
- growth inhibition ([8]; at 3.7 µM): -4%
- growth inhibition ([8]; at 11.0 µM): -2%
- growth inhibition ([8]; at 33.0 µM): 60%
- growth inhibition ([8]; at 100.0 µM): 94% (active)
- growth inhibition ([9]; at 1.2 µM): -5%
- growth inhibition ([9]; at 3.7 µM): -4%
- growth inhibition ([9]; at 11.0 µM): 0%
- growth inhibition ([9]; at 33.0 µM): 52%
- growth inhibition ([9]; at 100.0 µM): 97% (active)
- growth inhibition [10, 12]: 55%
- growth inhibition [10, 13]: 90% (active)
- growth inhibition ([10]; at 50.0 µM): 83.7% (active)
- growth inhibition ([11]; at 1.2 µM): -3%
- growth inhibition ([11]; at 3.7 µM): 0%
- growth inhibition ([11]; at 11.0 µM): -2%
- growth inhibition ([11]; at 33.0 µM): 51%
- growth inhibition ([11]; at 100.0 µM): 95% (active)
